This is a sample that favours compounds with a hit; in the whole collection about 3.5% have one here.
LEDGF integ inh: blocks HIV-1 LEDGF/p75-dependent DNA integration | TR-FRET IN-LEDGF/p75 DNA integration, Eu/Cy5 | inhibition, % at 3.7 µM | 0.64% of 370,000 active | AID 743269;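 active = inhibition above the screen-wide mean plus 3 SD, cut at about 13% in these data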;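 note: signal is the Cy5 over europium emission ratio at 671 and 618 nm; 0% = plate median of compound wells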
DNMT1 block: blocks human DNA methyltransferase DNMT1. P26358. DNMT1 molecular beacon, Hinp1I cleavage, fluorescence. inhibition (reported as % activation of signal), % at 10 µM. 0.83% of 360,000 active; in the data active = inhibition above about 50%
rCAG binder-1: r(CAG) repeat RNA binding. TO-PRO-1 dye displacement fluorescence. inhibition, % at 3 µM. 1.3% of 370,000 active. AID 651821;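 active = inhibition above the plate cutoff, the mean of all test compounds on that plate plus 3 SD, cut at about 35% in these data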;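 note: 0% = DMSO alone and 100% = 100 µM mitoxantrone as full dye displacement; higher means more dye released from RNA so lower well fluorescence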
PG9 Ab binder: binds the HIV-1 gp120 antibody PG9; TR-FRET gp120-PG9 antibody binding; inhibition, % at 6.7 µM; 0.43% of 360,000 active; AID 624416; in the data active = inhibition above about 8.5%
UHRF1 MBD2 ctr: blocks human UHRF1 binding to methylated DNA | Q96T88 | inhibition, % at 4.4 µM | UHRF1 binding to methylated oligo, TR-FRET | AID 687016 | 0.75% of 370,000 active; in the data active = inhibition above about 21%;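 note: UHRF1 SRA domain binding a hemimethylated CpG hairpin DNA probe; 0% = median of test compound wells and 100% = reference inhibitor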
MBD2 inh: inhibitors of human MBD2 binding to methylated oligonucleotide; Q9UBB5; TR-FRET; 0.31% of 370,000 active; inhibition, % at 4.4 µM; in the data active = inhibition above about 13%
rCAG binder conf: r(CAG) RNA repeat binding, confirmation | shares compounds with rCAG binder-1 | TO-PRO-1 dye displacement fluorescence | inhibition, % at 3 µM | 70% of 4,300 active;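 active = inhibition above a per-plate cutoff, the mean inhibition of sample wells plus 3 SD, cut at about 35% in these data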;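 note: loss of TO-PRO-1 fluorescence as compound displaces dye from 1x1 AA loop RNA; 0% = DMSO only wells and 100% = 100 µM mitoxantrone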
DNA CAG counter: disrupts DNA CAG TO-PRO-1 complex, flagging rCAG hits | shares compounds with rCAG binder-1 | d(CAG) DNA oligo TO-PRO-1 dye displacement, fluorescence | inhibition, % at 3 µM | 94% of 4,300 active;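 active = inhibition above its plate's cutoff, the mean test-well inhibition plus 3 SD, cut at about 4.8% in these data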;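 note: 0% = DNA dye mix with DMSO and 100% = 100 µM mitoxantrone; hits displace the dye from DNA and so lower well fluorescence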
DNA CAG DR: DNA CAG dye complex inhibition, dose response counter-screen | DNA CAG/GTC duplex TO-PRO-1 dye displacement fluorescence | 20% of 250 active | shares compounds with rCAG binder-1 | IC50, µM; in the data active = IC50 below about 10 µM
dCAG DNA bind: counter-screen for rCAG binders: DNA CAG TO-PRO-1 complex inhibitors, late stage. d(CAG) DNA duplex TO-PRO-1 dye displacement, fluorescence. IC50, µM. AID 720649. shares compounds with rCAG binder-1. 80% of 30 active
rCAG binder-2: r(CAG) repeat RNA binding, TO-PRO-1 displacement; shares compounds with rCAG binder-1; r(CAG) RNA TO-PRO-1 dye displacement, fluorescence; IC50, µM; 100% of 30 active; AID 720651
* = called active by the depositor; i = inactive; nt = no result given. Unless noted, the rule behind the calls is not given here.

SMILES	LEDGF integ inh	DNMT1 block	rCAG binder-1	PG9 Ab binder	UHRF1 MBD2 ctr	MBD2 inh	rCAG binder conf	DNA CAG counter	others
Cc1cc(C)nc(OC(C(=O)O)C(OCC(C)C)(c2ccccc2)c2ccccc2)n1 (configuration not stated)	-9.1	-0.4	17.5	0.4	-0.2	0.2	nt	nt
CO[C@H]1/C=C/O[C@@]2(C)Oc3c(C)c(O)c4c(O)c(c(C=NN5CCN(C)CC5)c(O)c4c3C2=O)NC(=O)/C(C)=C\C=C\[C@H](C)[C@H](O)[C@@H](C)[C@@H](O)[C@@H](C)[C@H](OC(C)=O)[C@@H]1C	7.7	-17.7	82.6*	-13.3	-16.2	-18.6	73.8*	43.9*
COc1cc(C)ccc1OC(C)C(=O)Nc1ccc(N2CCCCC2)cc1 (configuration not stated)	-1.6	-2.6	-1.9	-1.1	0.9	1.1	nt	nt
C(#CC1=CCCCC1)CNCc1ccccc1	-1.2	nt	3.2	nt	1.2	1.8	nt	nt
COc1ccc(C2CC(=O)N3CN(c4ccc(C)c(Cl)c4)CSC3=C2C#N)cc1 (configuration not stated)	4.8	-9.7	38.5*	2.5	-0.6	3.3	13.9	8.3*
CCOc1cc(/C=C(/C#N)c2nc3ccccc3[nH]2)ccc1OCc1ccc(C(=O)O)o1	0.4	13.8	48.6*	-7.0	4.8	-4.3	38.8*	8.6*
COc1ccc2oc(=O)cc(-c3cc4cccc(OC)c4o3)c2c1	0.8	0.7	6.5	-1.3	0.1	-1.5	nt	nt
CC(=O)NS(=O)(=O)c1ccc(NC(=O)c2cc(-c3ccc(C)c(C)c3)nc3ccccc23)cc1	4.4	-3.0	76.7*	-1.4	0.6	-3.7	70.5*	36.8*
O=c1c2ccccc2sc2nc(C3CCCCC3)n(Cc3ccco3)c(=O)c12	0.1	26.0	5.5	0.3	6.3	5.5	nt	nt
O=C(CSc1nc2ccccc2c(=O)n1-c1ccc(F)cc1)NCc1ccco1	nt	28.7	nt	nt	nt	nt	nt	nt
N#CCC[C@@H]1CC[C@]2(CCCN(S(=O)(=O)c3ccccc3)C2)O1	6.4	nt	3.3	nt	1.9	7.7	nt	nt
COC(=O)c1ccc(N2NC(=O)/C(=C/c3ccc(OC)c(OC)c3)C2=O)cc1	1.5	-0.7	26.4	-1.0	3.2	1.6	nt	nt
CCc1cccc(OCC(=O)Nc2ccc(C(=O)O)cc2NC(=O)COc2cccc(CC)c2)c1	0.2	0.4	78.0*	-0.6	-1.1	-1.1	71.5*	35.5*
COc1ccc(C)cc1NC(=O)NNC(=O)c1cc2ccccc2cc1O	-5.0	-0.7	58.0*	-1.1	-2.4	1.3	41.9*	14.6*
CC1=NN(c2ccccc2)C(=O)C1C(=S)SC1CC(=O)NC1=O (configuration not stated)	1.9	-0.5	2.6	1.9	-7.4	-9.6	nt	nt
O=C(COC(=O)c1cccc(-n2cnnn2)c1)c1ccc(F)cc1	2.7	2.2	1.9	-0.6	-1.0	3.0	nt	nt
Cc1cc2nc(-c3ccc(F)cc3)c(Cc3cccc(Cl)c3)n2c(C)c1Br	-5.3	nt	61.5*	-2.6	3.5	3.5	28.8	8.4*
Cc1ccc(-c2nc3ccc(Br)cn3c2Cc2cccc(Cl)c2)cc1	0.7	11.5	26.1	3.8	3.0	2.3	nt	nt
CC(=O)C1=C(O)C(=O)N(c2ccc(C(=O)O)cc2)C1c1ccccc1 (configuration not stated)	-1.6	-2.3	-0.4	-2.2	0.3	-4.0	nt	nt
CC1(C(=O)NS(=O)(=O)c2ccccc2Cl)CCN1C(=O)Cc1ccccc1 (configuration not stated)	-4.8	5.0	5.4	-1.0	-1.6	0.7	nt	nt
Cc1ccc(C)c(OCC(=O)Nc2cc(NC(=O)COc3cc(C)ccc3C)cc(C(=O)O)c2)c1	-2.5	-1.3	48.8*	-0.5	-0.5	-4.1	77.3*	41.5*
Cc1ccc(S(=O)(=O)Nc2cc(-c3ccccc3)nn2C)cc1Cl	-2.8	-4.2	56.6*	-0.4	-0.4	0.0	38.0*	9.9*
COc1ccccc1-c1cc(-c2ccccc2)nc(SCC(=O)O)c1C#N	2.1	-1.6	47.2*	-1.5	-0.9	-2.3	37.1*	9.6*
CCCOc1ccc(C(=O)N/N=C/c2c[nH]c3ccc(Br)cc23)cc1	-0.7	-14.0	37.2*	-1.5	2.6	-1.4	24.5	12.0*
O=C(O)CCN1C(=O)c2ccc(Oc3ccc([N+](=O)[O-])cc3)cc2C1=O	2.3	-1.5	0.5	-0.5	0.5	-2.7	nt	nt
SMILES	LEDGF integ inh	DNMT1 block	rCAG binder-1	PG9 Ab binder	UHRF1 MBD2 ctr	MBD2 inh	rCAG binder conf	DNA CAG counter	others
Cc1c(CCC(=O)N[C@@H](C)C(=O)O)c(=O)oc2c(C)c3oc4c(c3cc12)CCCC4	1.9	0.0	43.2*	0.8	1.0	-4.5	39.5*	8.8*
CCc1nnc(NS(=O)(=O)c2ccc(NC(=O)c3cccc(Cl)c3)cc2)s1	-0.6	-2.7	53.8*	2.1	0.9	-4.1	50.3*	10.3*	DNA CAG DR=>29.9
CCCOc1ccc(/C=N/Nc2ccc(C(=O)O)cc2)c(OCCC)c1	1.6	2.2	54.6*	-1.6	-0.3	-3.0	60.2*	21.8*
Cc1noc(NS(=O)(=O)c2ccc(NC(=O)COc3ccc(Cl)cc3Cl)cc2)c1C	-0.4	2.8	77.0*	-0.4	-1.7	0.8	69.8*	22.2*	DNA CAG DR=i;dCAG DNA bind=3.59*;rCAG binder-2=1.28*
COc1ccc(-c2cc(-c3ccccc3)nc(SC(C)C(=O)O)c2C#N)cc1 (configuration not stated)	-4.4	-1.5	70.5*	-0.7	-3.0	1.4	75.7*	38.0*
O=c1cc(-c2ccc(O)cc2)oc2cc(O)c([C@@H]3O[C@H](CO)[C@@H](O)[C@H](O)[C@H]3O)c(O)c12	3.2	-2.4	1.7	1.8	-7.5	0.8	nt	nt
COc1cc2c(cc1OC)C(=O)C(c1ccc3c(c1)OCO3)CC2 (configuration not stated)	-1.1	5.3	-1.5	2.5	3.4	-2.4	nt	nt
CC(C)=CCc1cc(-c2oc3cc(O)cc(O)c3c(=O)c2O)ccc1O	3.6	-7.8	44.5*	-1.3	7.5	0.8	51.6*	24.7*

Bioassay records deposited in PubChem by several laboratories.
